# Experimental data as given in PubChem BioAssay (EPA / NIEHS).
# Calls of active or inactive are those of the source. How the source made its calls: active means hit-call score of the fitted dose curve at least 0.9, where 1 is the maximum; inactive means score below 0.9.
# Key:
# [1] = read-out: Vascular cell adhesion molecule 1 (VCAM1), VCAM1 (gene 7412); test: BSK_4H_VCAM1: BioMAP Diversity Plus: 4H Assay for Vascular cell adhesion molecule 1 (VCAM1) Biomarker Activity (AID 2283033); settings: primary human endothelial cells (HUVEC); actives raise or lower the signal;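 on outcome: cell-surface VCAM-1 protein measured by ELISA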
# Method in brief: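 HUVEC, 24 h post-dose; VCAM-1 by ELISA. Bidirectional curve fit vs DMSO baseline. Parallel SRB total-protein stain (0.1% SRB after 10% TCA fixation, 560 nm) for cytotoxicity.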
# [2] = read-out: Interferon-gamma inducible Protein 10 (IP10), CXCL10 (gene 3627); test: BSK_BE3C_IP10: BioMAP Diversity Plus: BE3C Assay for Interferon-gamma inducible Protein 10 (IP10) Biomarker Activity (AID 2283034); settings: primary human bronchial epithelial cells; actives raise or lower the signal
# Method in brief: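 ELISA readout of IP-10 in BE3C system: primary human bronchial epithelial cells, 24 h post-dosing; bidirectional curve fit vs DMSO baseline.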
# [3] = read-out: Monokine induced gamma interferon (MIG), CXCL9 (gene 4283); test: BSK_BE3C_MIG: BioMAP Diversity Plus: BE3C Assay for Monokine induced gamma interferon (MIG) Biomarker Activity (AID 2283035); settings: primary human bronchial epithelial cells; actives raise or lower the signal;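 further: MIG protein measured by ELISA in BE3C cultures after 24 h of dosing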
# Method in brief: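 Dose cells (human primary bronchial epithelial), incubate 24 h, quantify MIG by ELISA, then fit concentration–response in both directions relative to DMSO control.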
# [4] = read-out: Transforming growth factor beta 1 (TGFb1), TGFB1 (gene 7040); test: BSK_BE3C_TGFb1: BioMAP Diversity Plus: BE3C Assay for Transforming growth factor beta 1 (TGFb1) Biomarker Activity (AID 2283036;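 on outcome: TGF-b1 protein level measured by ELISA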); settings: primary human bronchial epithelial cells; actives raise or lower the signal
# Method in brief: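 Read-out: ELISA for TGF-b1 in primary human bronchial epithelial cultures, 24 h post-dose. Bidirectional curve fitting vs DMSO control; gain or loss of signal both scored.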
# [5] = read-out: Plasminogen activator inhibitor-1 (PAI1), SERPINE1 (gene 5054); test: BSK_BE3C_PAI1: BioMAP Diversity Plus: BE3C Assay for Plasminogen activator inhibitor-1 (PAI1) Biomarker Activity (AID 2283037); settings: primary human bronchial epithelial cells; actives raise or lower the signal
# Method in brief: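 ELISA read-out of PAI-1 from human bronchial epithelial primary cells, 24 h post-dosing; bidirectional curve fit vs DMSO baseline, gain or loss of signal scored.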
# [6] = read-out: urokinase plasminogen activator (uPA), PLAU (gene 5328); test: BSK_BE3C_uPA: BioMAP Diversity Plus: BE3C Assay for urokinase plasminogen activator (uPA) Biomarker Activity (AID 2283038); settings: primary human bronchial epithelial cells; actives raise or lower the signal;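 on outcome: uPA protein level quantified by ELISA in cell cultures; uPA read one day after compound addition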
# Method in brief: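 Measured by ELISA: uPA from human primary bronchial epithelial cells 24 h after chemical treatment. Values derive from bidirectional curve fitting with DMSO serving as negative control. Total protein by SRB staining in parallel wells flagged overt cytotoxicity.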
# [7] = read-out: Urokinase-type plasminogen activator receptor (uPAR), PLAUR (gene 5329); test: BSK_BE3C_uPAR: BioMAP Diversity Plus: BE3C Assay for Urokinase-type plasminogen activator receptor (uPAR) Biomarker Activity (AID 2283039); settings: primary human bronchial epithelial cells; actives raise or lower the signal;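 on outcome: uPAR protein level measured by ELISA on the cells; cells exposed to compound for one day before measurement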
# Method in brief: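 ELISA readout of uPAR on human lung primary bronchial epithelial cells, 24 h post-dosing. Bidirectional curve fit relative to DMSO vehicle baseline; gain or loss of signal both scored.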
# [8] = read-out: Interleukin-6 (IL6), IL6 (gene 3569); test: BSK_CASM3C_IL6: BioMAP Diversity Plus: CASM3C Assay for Interleukin-6 (IL6) Biomarker Activity for (AID 2283040); settings: primary human coronary artery smooth muscle cells; actives raise or lower the signal
# [9] = read-out: Tissue plasminogen activator (tPA), PLAT (gene 5327); test: BSK_BE3C_tPA: BioMAP Diversity Plus: BE3C Assay for Tissue plasminogen activator (tPA) Biomarker Activity (AID 2283041); settings: primary human bronchial epithelial cells; actives raise or lower the signal;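 on outcome: tPA level quantified by ELISA one day after compound addition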
# Method in brief: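 ELISA read-out of tPA on human primary bronchial epithelial cells, 24 h post-dosing; bidirectional fit vs DMSO negative control/baseline.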
# [10] = read-out: Interleukin-8 (IL8), CXCL8 (gene 3576); test: BSK_CASM3C_IL8: BioMAP Diversity Plus: CASM3C Assay for Interleukin-8 (IL8) Biomarker Activity (AID 2283042); settings: primary human coronary artery smooth muscle cells; actives raise or lower the signal;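 further: IL-8 protein level quantified by ELISA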
Compound,outcome [1],outcome [2],outcome [3],outcome [4],outcome [5],outcome [6],outcome [7],outcome [8],outcome [9],outcome [10],AC50 [8],AC50 [10],AC50 [6],AC50 [1],AC50 [2],AC50 [7],AC50 [9],AC50 [4],AC50 [5]
CCCCC(CC)C(=O)OCCOCCOCCOC(=O)C(CC)CCCC (stereo not given),inactive,inactive,inactive,inactive,inactive,inactive,inactive,inactive,inactive,inactive,,,,,,,,,
CCCc1ccccc1,inactive,inactive,inactive,inactive,inactive,inactive,inactive,inactive,inactive,inactive,,,,,,,,,
C[C@]12C=CC(=O)C=C1CC[C@H]1[C@@H]3C[C@@H](O)[C@](O)(C(=O)CO)[C@@]3(C)C[C@H](O)[C@@]12F,inactive,inactive,inactive,inactive,inactive,inactive,inactive,,inactive,,0.356 µM (active),0.246 µM (active),,,,,,,
OCCOCCOCCO,inactive,inactive,inactive,inactive,inactive,inactive,inactive,inactive,inactive,inactive,,,,,,,,,
COCc1nnc(-c2ccc[n+]([O-])c2)n1-c1c(Cl)c(Cl)cc2[nH]c(=O)c(=O)[nH]c12,inactive,inactive,inactive,inactive,inactive,inactive,inactive,inactive,inactive,inactive,,,,,,,,,
OC(CCl)CCl,inactive,inactive,inactive,inactive,inactive,inactive,inactive,inactive,inactive,inactive,,,,,,,,,
Cc1cccc(O)c1C,inactive,inactive,inactive,inactive,inactive,inactive,inactive,inactive,inactive,inactive,,,,,,,,,
NC(=O)NN=Cc1ccc([N+](=O)[O-])o1,inactive,inactive,inactive,inactive,inactive,,inactive,inactive,inactive,inactive,,,7.99 µM (active),,,,,,
c1ccc2c(c1)-c1cccc3c1c-2cc1ccccc13,inactive,inactive,inactive,inactive,inactive,inactive,inactive,inactive,inactive,inactive,,,,,,,,,
CCc1ccc(O)c(C(C)(C)C)c1,,inactive,inactive,inactive,inactive,inactive,inactive,inactive,inactive,inactive,,,,31.1 µM (active),,,,,
CCOC(N)=O,inactive,inactive,inactive,inactive,inactive,inactive,inactive,inactive,inactive,inactive,,,,,,,,,
Cc1nccn1-c1ccc(Sc2cccc(C3(C(N)=O)CCOCC3)c2)cc1,,,inactive,inactive,inactive,,,,,inactive,5.2 µM (active),,14.3 µM (active),6.37 µM (active),20 µM (active),10.3 µM (active),4.43 µM (active),,
CCCCCCCCCC,inactive,inactive,inactive,inactive,inactive,inactive,inactive,inactive,inactive,inactive,,,,,,,,,
CCCCCCCCCCCCCCCCOS(=O)(=O)O,inactive,,inactive,,,,,inactive,,inactive,,,15.7 µM (active),,10.5 µM (active),16.1 µM (active),14.9 µM (active),16 µM (active),15.1 µM (active)
O=C1CN(N=Cc2ccc([N+](=O)[O-])o2)C(=O)N1,inactive,inactive,inactive,inactive,inactive,inactive,inactive,inactive,inactive,inactive,,,,,,,,,
O=S(=O)(O)c1ccc(N=Nc2c(O)ccc3cc(S(=O)(=O)O)ccc23)cc1,inactive,inactive,inactive,inactive,inactive,inactive,inactive,inactive,inactive,inactive,,,,,,,,,
CCCCCCCC/C=C\CCCCCCCC(=O)OC[C@@H](O)[C@H]1OC[C@H](O)[C@H]1O,inactive,inactive,inactive,inactive,inactive,inactive,inactive,inactive,inactive,inactive,,,,,,,,,
O=C(O)c1cccc(C(=O)O)c1,inactive,inactive,inactive,inactive,inactive,inactive,inactive,inactive,inactive,inactive,,,,,,,,,
CCCCOC(=O)c1ccccc1,inactive,inactive,inactive,inactive,inactive,inactive,inactive,inactive,inactive,inactive,,,,,,,,,
